High-throughput results as filed in PubChem BioAssay.
A selection: hits, their analogues and other compounds. The true share with any hit is near 7.3%.
FLuc counter: inhibits or activates purified firefly luciferase, miR-21 counter-screen | P08659 | actives 6.9% (n = 360,000) | purified FLuc, Km substrates, luminescence inhibition | Potency, µM (series often up to 57.5 µM), for inactives: at the top dose activity change, negative = inhibition, actives largely listed as inhibitors;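 further: plate controls were vehicle for no effect and reference inhibitor for full effect; nearly all actives have a fitted effect of over 55% in size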
Target sequence (P08659 whole entry, looked up): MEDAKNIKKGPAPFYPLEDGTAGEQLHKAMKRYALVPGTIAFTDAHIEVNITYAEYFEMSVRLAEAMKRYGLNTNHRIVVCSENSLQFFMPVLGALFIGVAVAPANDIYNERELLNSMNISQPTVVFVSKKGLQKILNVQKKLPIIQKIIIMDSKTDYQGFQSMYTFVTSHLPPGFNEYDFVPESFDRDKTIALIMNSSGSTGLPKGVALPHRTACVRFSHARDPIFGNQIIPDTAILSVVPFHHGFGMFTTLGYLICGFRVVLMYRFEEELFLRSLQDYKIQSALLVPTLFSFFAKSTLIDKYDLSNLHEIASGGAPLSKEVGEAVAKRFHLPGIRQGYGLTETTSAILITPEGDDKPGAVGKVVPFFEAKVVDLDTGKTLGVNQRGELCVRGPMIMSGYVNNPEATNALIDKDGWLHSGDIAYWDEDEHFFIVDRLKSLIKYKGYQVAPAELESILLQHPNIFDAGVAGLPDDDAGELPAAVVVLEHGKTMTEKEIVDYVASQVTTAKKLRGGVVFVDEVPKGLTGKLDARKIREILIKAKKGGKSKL
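Purified P. pyralis luciferase (10nM final) with 10uM D-luciferin and 10uM ATP (Km levels) in 50mM Tris acetate pH 7.5, 10mM Mg acetate, 0.01% Tween-20, 0.05% BSA; qHTS 6-point titration, ~60 µM downward; luminescence read.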
NPC1 prom act: activators of NPC1 promoter | Huh7 NPC1 promoter luciferase reporter, 24 h | Potency, µM (titrated, usually from 9.22 µM), for the others: top-dose activation, hits mostly activators | AID 485313 | actives 2.4% (n = 320,000); further: % of control where 0% means no effect; nearly all actives have a fitted effect of over 60% in size
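Huh7 reporter cells (NPC1 promoter driving luciferase) are dosed with compound for 24 h at 37 °C, 5% CO2; luciferase detection reagent is then added and luminescence measured after 10 min at ambient temperature.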
Rab9 prom act: activators of Rab9 promoter | actives 2.8% (n = 320,000) | Potency, µM (doses to about 9.22 µM), for the others: at the top dose activation, negative = inhibition, actives largely listed as activators | Huh7 Rab9 promoter-luciferase reporter, luminescence, 24 h; further: % of control where 0% means no effect; nearly all actives have a fitted effect of over 60% in size
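Steps: seed 1500 Huh7 Rab9-luc cells per well, rest 2 h at 37 °C; add compound in DMSO; incubate 24 h; add luciferase reagent, 10 min ambient; read luminescence.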
ELG1 genotox: genotoxicity induction in ELG1-luciferase HEK293T cells. actives 1.3% (n = 330,000). Potency, µM (series often up to 46 µM), without a hit: top-dose activity change, positive = activation, hits mostly activators. HEK293T ELG1-luciferase reporter, luminescence, 16 h. AID 504466; further: % of control where 0% means no effect; nearly all actives have a fitted effect of over 60% in size
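ELG1-luciferase HEK293T cells, 2,000/well; compound pinned in; 16 hr, 37 °C, 5% CO2; ONE-Glo, 30 min RT; luminescence on CCD imager.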
SMN2 splice up: increases expression of the SMN2 splice variant. HEK293 SMN2-luciferase splicing reporter, luminescence, 30-36 h. Potency, µM (highest dose often 46.1 µM), for the others: at the highest dose activity change, positive = activation, actives largely listed as activators. actives 2.8% (n = 210,000). AID 1458; further: % of control where 0% means no effect; nearly all actives have a fitted effect of over 55% in size
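HEK293 cells carry an SMN2 minigene-luciferase reporter in which exon 7 inclusion puts luciferase in frame. Cells were seeded at 2000 cells/well, attached for 10-12 hours, then exposed to compounds for 30-36 hours at 37C before ONE-Glo luminescence.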
Luc counter: Kinase-Glo luciferase inhibition (counter-screen); Kinase-Glo luciferase, ATP luminescence, 8 min; Potency, µM (doses to about 38.3 µM), for inactives: at the highest dose activity change, negative = inhibition, most hits filed as inhibitors; actives 0.28% (n = 200,000); further: on the % scale 0 is the no-effect control and ±100 the full control effect; nearly all actives have a fitted effect of over 60% in size
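Compounds were added to a substrate mix at pH 7.2 (50 mM imidazole, 10 uM ATP, within the enzyme's linear range), followed by Kinase-Glo detection reagent; luminescence was measured after 8 minutes at ambient temperature.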
* = called active by the depositor; [ ] = dose if it differs, or a comment. The call rests on the fitted dose curve; in most records, active means well fitted curve in the direction sought with a large enough effect; inconclusive means small, poorly fitted or top-dose-only effect, or another doubt; inactive means no such curve, though single readings can be large; an effect the other way counts as inactive or inconclusive. Potency means the concentration at half of the fitted maximal effect.

For COC(=O)c1sccc1NC(=O)Nc1ccccc1C the results were FLuc counter 4%, NPC1 prom act -7%, Rab9 prom act -6% and ELG1 genotox 12%.
For O=S1(=O)NC(=NCc2ccccc2)c2ccccc21 the results were FLuc counter 0%, NPC1 prom act 1%, Rab9 prom act 1%, ELG1 genotox -2%, SMN2 splice up 12% and Luc counter 6%.
For CCOC(=O)[C@@H]1[C@H]2COc3cc(OC)ccc3[C@@H]2N2C(=O)N(c3ccc(OC)cc3)C(=O)[C@@]12C the results were ELG1 genotox 1%.
Cc1csc(NC(=O)c2cccnc2)n1 was read as FLuc counter -11%, NPC1 prom act -2%, Rab9 prom act 2% and ELG1 genotox 9%.
`N/C(=N\OC(=O)CC1CCCCC1)c1ccccn1` gave FLuc counter 0.6µM*, NPC1 prom act 20%, Rab9 prom act 15%, ELG1 genotox inconclusive, SMN2 splice up 16% and Luc counter -12%.
Screening Cc1cc(C)c(S(=O)(=O)c2ccccc2C)c(Cl)n1 returned FLuc counter 1%, NPC1 prom act 0%, Rab9 prom act -5%, ELG1 genotox -4%, SMN2 splice up -5% and Luc counter 2%.
Screening Cn1c(NC(=O)c2cccnc2)nc2ccccc21 returned FLuc counter inconclusive, NPC1 prom act 3.2µM*, Rab9 prom act 3.5µM*, ELG1 genotox 7%, SMN2 splice up 13µM* and Luc counter inconclusive.
COc1ccc(Cn2nnnc2C(C(C)C)N2CCN(c3ccccc3OC)CC2)cc1 (centres undefined) was read as FLuc counter -1%, NPC1 prom act -4%, Rab9 prom act -1%, ELG1 genotox -12% and Luc counter -20%.
For O=C(CSc1nc2ccccc2s1)c1ccc(O)cc1O the results were FLuc counter 13µM*, NPC1 prom act inconclusive, Rab9 prom act 0%[1.84 µM] and ELG1 genotox 10%.
For COCCn1c(C)cc(C(=O)CN2C(=O)NC3(CCCCCCC3)C2=O)c1C the results were FLuc counter 15µM*, NPC1 prom act 3.2µM*, Rab9 prom act 4µM*, ELG1 genotox inconclusive, SMN2 splice up inconclusive and Luc counter -3%.
Screening COc1ccc(C)cc1NC(=O)NC1CCCCCCC1 returned FLuc counter 15µM*, NPC1 prom act -2%, Rab9 prom act 0% and ELG1 genotox -1%.
COc1ccc(C(=O)NCC(=O)OCCCOC(=O)CNC(=O)c2ccc(OC)c(OC)c2)cc1OC was read as FLuc counter -1%, NPC1 prom act -2%, Rab9 prom act -1% and ELG1 genotox 5%.
For COc1ccc(-c2cn3cccc(C)c3n2)cc1Br the results were FLuc counter 2.4µM*, NPC1 prom act 3.5µM*, Rab9 prom act 2.8µM*, ELG1 genotox inconclusive, SMN2 splice up 11µM* and Luc counter -8%.
`CC(=O)Nc1ccc(NC(=O)C2CC(=O)N(c3cccc(Cl)c3)C2)cc1` (centres undefined) gave FLuc counter -1%, NPC1 prom act -1%, Rab9 prom act -1%, ELG1 genotox 4%, SMN2 splice up 5% and Luc counter 0%.
`COc1ccc(Br)cc1/C=C/c1ccc2cccc(O)c2n1` gave FLuc counter inconclusive, NPC1 prom act 28%, Rab9 prom act 8% and ELG1 genotox 4%.
COc1ccc(OC)c2sc(NC(=O)c3cccc(N4C(=O)CCC4=O)c3)nc12 was read as FLuc counter 2%, NPC1 prom act -1%, Rab9 prom act 0% and ELG1 genotox 14%.
`Cn1nc(/C=C/c2ccccc2)ccc1=O` gave FLuc counter inconclusive, NPC1 prom act 16%, Rab9 prom act 3.2µM*, ELG1 genotox inconclusive, SMN2 splice up 13µM* and Luc counter inconclusive.
`c1ccc(Oc2ccc(-c3ccnc4ncnn34)cc2)cc1` gave FLuc counter -11%, NPC1 prom act -1%, Rab9 prom act -12%, ELG1 genotox 10%, SMN2 splice up 1% and Luc counter 2%.
